Compound activity from PubChem BioAssay.
Rows were chosen to be rich in hits. Some 0.92% of all compounds tested hit in one or more screens of this group.
CIT2 TOR yeast: yeast TOR pathway CIT2-GFP modulation; S. cerevisiae CIT2-GFP strain, flow cytometry, 3 h; 100 means same as DMSO wells; GFP response vs DMSO, % at 10 µM; actives 0.065% (n = 320,000); AID 2029;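 active = GFP response relative to DMSO above a set limit, near the screen mean plus 3 SD, cut at about 150% in these data; inconclusive = Fewer than 70 cells measured for a yeast strain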;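 also: ratio of well median GFP fluorescence to mean of DMSO wells on the plate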
MEP2-GFP yeast: yeast TOR pathway MEP2-GFP modulation; S. cerevisiae MEP2-GFP strain, flow cytometry GFP, 3 h; 100% = DMSO control level; GFP response vs DMSO, % at 10 µM; actives 0.51% (n = 330,000); AID 2016;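 active = GFP response versus DMSO above a set limit, roughly screen mean plus 3 SD, cut at about 180% in these data; inconclusive = fewer than 70 cells counted for a yeast strain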;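 also: median GFP fluorescence of the barcode-gated MEP2-GFP cells per well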
LAP4-GFP MLPCN: yeast TOR pathway LAP4-GFP modulation; S. cerevisiae LAP4-GFP multiplex, flow cytometry GFP, 3 h; median GFP as percent of DMSO wells; GFP response vs DMSO, % at 10 µM; actives 0.34% (n = 320,000); AID 2023;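 active = GFP response vs DMSO above a set limit, about the screen mean plus 3 SD, cut at about 150% in these data; inconclusive = under 70 cell events counted for the yeast strain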
RPL19A TOR yeast: alters RPL19A-GFP fluorescence in TOR pathway yeast screen. S. cerevisiae RPL19A-GFP strain, flow cytometry, 3 h; hits give low values. actives 0.3% (n = 330,000). percent response vs DMSO, % at 10 µM;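 active = percent response vs DMSO below 50%; inconclusive = fewer than 70 events counted for the yeast strain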;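 also: median channel GFP fluorescence of the barcoded RPL19A-GFP strain; lower means less RPL19A-GFP as with rapamycin TOR inhibition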
AGP1-GFP MLPCN: modulators of TOR pathway AGP1-GFP in S. cerevisiae. GFP response vs DMSO, % at 10 µM. actives 0.02% (n = 320,000). S. cerevisiae AGP1-GFP multiplex flow cytometry, 3 h; GFP as percent of DMSO wells;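 active = GFP response relative to DMSO above a set limit, near screen average plus 3 SD, cut at about 150% in these data; inconclusive = fewer than 70 cells counted for the yeast strain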;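 also: median GFP channel fluorescence of the gated AGP1 strain per well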
Of the large screens only hits and unclear results are named; the others gave an inactive call; [ ] = dose if it differs, or a comment.

Cc1cc(C)nc(NS(=O)(=O)c2ccc(N3C(=O)C4CC=C(Cl)CC4C3=O)cc2)n1 (stereo unspecified)	CIT2 TOR yeast inconclusive, MEP2-GFP yeast inconclusive, LAP4-GFP MLPCN inconclusive, RPL19A TOR yeast 12[may fluoresce violet], AGP1-GFP MLPCN inconclusive
CC(Sc1ccc(S(=O)(=O)N2CCOCC2)cn1)c1ccccc1Cl (stereo unspecified)	none
CCN(CC(=O)Nc1ccccc1C(F)(F)F)C(=O)CN1C(=O)NC(C)(c2ccccc2)C1=O (stereo unspecified)	none
C[C@H](CO)N1C[C@H](C)[C@@H](CN(C)C(=O)Nc2ccc(C(F)(F)F)cc2)Oc2ccc(NC(=O)Cc3ccccc3)cc2C1=O	none
O=C(O)c1c(C(=O)O)c(-c2ccc(Cl)c(Cl)c2)n2c1CSC2	none
COc1cccc(/C=N/NC(=O)CC2C(=O)NN=C2C)c1O (stereo unspecified)	CIT2 TOR yeast inconclusive, MEP2-GFP yeast inconclusive, LAP4-GFP MLPCN inconclusive, RPL19A TOR yeast 11[may fluoresce violet], AGP1-GFP MLPCN inconclusive
CCOCc1c(C(=O)NCC(c2ccco2)N2CCCC2)oc2ccccc12 (stereo unspecified)	none
COc1ccc(NC(=O)Cn2nnc(C(=O)NCc3ccco3)c2N)cc1	CIT2 TOR yeast inconclusive, RPL19A TOR yeast 22[may fluoresce violet], AGP1-GFP MLPCN inconclusive
CCOc1ccc(NC(=O)CN(C)C(=O)c2ccccc2OCCOc2ccccc2)cc1OCC	none
CC/C(C)=N/Nc1nc2c(c(=O)[nH]c(=O)n2C)n1CCc1ccccc1	CIT2 TOR yeast inconclusive, MEP2-GFP yeast 242[may fluoresce violet], AGP1-GFP MLPCN inconclusive
COc1ccc(NC(=O)c2ccc(OCc3c(C)noc3C)c(OC)c2)cn1	CIT2 TOR yeast inconclusive, MEP2-GFP yeast 190[may fluoresce violet], AGP1-GFP MLPCN inconclusive
CCOc1ccc2nc(Cl)c(/C=C/C(=O)c3ccco3)cc2c1	CIT2 TOR yeast inconclusive, MEP2-GFP yeast 507[may fluoresce violet], RPL19A TOR yeast 37[may fluoresce violet] (no result: AGP1-GFP MLPCN)
CCOC(=O)C1=C(COC(=O)CNC(=O)c2ccc(C(C)(C)C)cc2)NC(=O)NC1C (stereo unspecified)	none
CCN(CC)c1ccc2cc(-c3nnc(-c4ccccc4)o3)c(=O)oc2c1	none
Cc1cc(C)cc(NC(=O)C(=O)NCC2CCCN2S(=O)(=O)c2cccs2)c1 (stereo unspecified)	none
CC(=O)c1cc(C#N)c(SCc2ccccc2)nc1C	CIT2 TOR yeast inconclusive, MEP2-GFP yeast 184[may fluoresce violet] (no result: AGP1-GFP MLPCN)
CC1(C)C(N(O)C(=O)Nc2ccc(Cl)cc2)N(c2ccc(Cl)cc2)C(=O)N1CC(=O)NN (stereo unspecified)	CIT2 TOR yeast inconclusive, MEP2-GFP yeast 269[may fluoresce violet]
COc1ccc(NC(=O)CN(C)S(=O)(=O)c2cnc[nH]2)cc1OC	CIT2 TOR yeast inconclusive, RPL19A TOR yeast 25[may fluoresce violet], AGP1-GFP MLPCN inconclusive
O=C(c1ccccc1Br)N1N=C(c2ccccc2)CC1c1ccccc1F (stereo unspecified)	CIT2 TOR yeast inconclusive, MEP2-GFP yeast 790[may fluoresce violet], RPL19A TOR yeast 19[may fluoresce violet], AGP1-GFP MLPCN inconclusive
OC(CNCc1ccccc1)(c1ccc(F)cc1)c1ccc(F)cc1	none
COc1ccc(CCn2c(C)cc(C(=O)CN3C(=O)C(=O)N(Cc4ccco4)C3=O)c2C)cc1	none
Cc1oc2c(c(=O)c1C)C(=O)CC(c1ccccc1)C2 (stereo unspecified)	none
COc1ccc(/C=N/Nc2nnc(C)n2N)cc1OC(C)=O	MEP2-GFP yeast 192
COCCOCC(O)CN1CCN(c2ccccc2)CC1 (stereo unspecified)	RPL19A TOR yeast 42[may fluoresce violet]
CC(C)C[C@H](N)C(=O)N1CCC(C(=O)N[C@H](C(=O)NC(C)c2ccccc2)C(C)C)CC1 (stereo partly specified)	CIT2 TOR yeast inconclusive, MEP2-GFP yeast 247[may fluoresce violet], RPL19A TOR yeast 15[may fluoresce violet], AGP1-GFP MLPCN inconclusive
CCN=C1S/C(=C\c2ccc(N3CCOCC3)cc2C)C(=O)N1CC	none
Cc1ccc(C(=O)NCCn2c(N)c(C#N)c3nc4ccccc4nc32)cc1	CIT2 TOR yeast inconclusive, MEP2-GFP yeast 184[may fluoresce violet]
Fc1ccc2cnc(CCO[C@H]3CCCCO3)cc2c1	none
O=C(O)c1ccccc1C(=O)N1N=C(c2ccccc2)CC1c1ccccc1O (stereo unspecified)	none
S=c1[nH]nc(-c2ccco2)n1/N=C/C(Cl)=C/c1ccccc1	LAP4-GFP MLPCN 167
Cc1c([N+](=O)[O-])cnc(Sc2ccccc2)c1[N+](=O)[O-]	LAP4-GFP MLPCN 294
Cc1cc2cc3c(cc2nc1SCC(=O)N1CCOCC1)OCO3	CIT2 TOR yeast inconclusive, MEP2-GFP yeast 294[may fluoresce violet]
Cc1ccc(C)c(N2C(=N)S/C(=C\c3ccc(-c4ccccc4C(=O)O)o3)C2=O)c1	none
O=C(Nc1ccccc1)c1nnsc1S(=O)c1ccc(Cl)cc1 (stereo unspecified)	LAP4-GFP MLPCN 231
Cc1ccc(SCCCn2cncn2)cc1	CIT2 TOR yeast inconclusive, MEP2-GFP yeast 320[may fluoresce violet], RPL19A TOR yeast 45[may fluoresce violet]
Cc1ccc(/C=C2/NC(=O)N(Cc3ccccc3)C2=O)o1	LAP4-GFP MLPCN 172
O=C(CCc1ccncc1)N1CCCC(Nc2ccc(F)c(F)c2)C1 (stereo unspecified)	none
S=C(Sc1ccc(Cl)cc1)Sc1ccc(Cl)cc1	LAP4-GFP MLPCN 150
COC(=O)c1ccccc1OCC(=O)NC1CCCCC1	LAP4-GFP MLPCN 165
CCC(C)NC(=O)c1ccc(Cl)c(S(=O)(=O)Nc2ccccc2N2CCOCC2)c1 (stereo unspecified)	none
CCCN(CC(=O)Nc1ccccc1C)C(=O)c1ccc(COc2ccccc2)cc1	none
COc1ccc(C2=CC3=C(Br)C(=O)C(C)(OC(=O)c4ccco4)C(=O)C3=CO2)cc1 (stereo unspecified)	CIT2 TOR yeast inconclusive, RPL19A TOR yeast 46[may fluoresce violet]
COc1ccc(OC)c(S(=O)(=O)n2ccc(C)n2)c1	CIT2 TOR yeast inconclusive, MEP2-GFP yeast 259[may fluoresce violet]
CCCC(=O)Nc1cccc(NC(=O)c2ccccc2Br)c1	CIT2 TOR yeast inconclusive, MEP2-GFP yeast 286[may fluoresce violet], RPL19A TOR yeast 34[may fluoresce violet], AGP1-GFP MLPCN inconclusive
C[C@]12C=CC(=O)C=C1CC[C@@H]1[C@@H]2[C@@H](O)C[C@@]2(C)[C@H]1CC[C@]2(O)C(=O)COC(=O)CCC(=O)O	CIT2 TOR yeast inconclusive, MEP2-GFP yeast 346[may fluoresce violet]
Cc1ccc(Sc2ncccc2[N+](=O)[O-])cc1	none
Cc1ccc(C(NC(=O)C(C)C)c2cc([N+](=O)[O-])c3cccnc3c2O)cc1 (stereo unspecified)	none
COCCNC(=O)c1c(N)n(CCCn2ccnc2)c2nc3ccccc3nc12	CIT2 TOR yeast inconclusive, MEP2-GFP yeast 224[may fluoresce violet], RPL19A TOR yeast 44[may fluoresce violet], AGP1-GFP MLPCN inconclusive
COc1cccc(/C=N/NC(=O)CC2C(=O)NN=C2C)c1OC (stereo unspecified)	none
N#C/C(=C\c1ccc([N+](=O)[O-])o1)C(=O)Nc1ccc(F)cc1	CIT2 TOR yeast inconclusive, MEP2-GFP yeast 823[may fluoresce violet], LAP4-GFP MLPCN 323[may fluoresce violet]
Clc1ccc(OCCn2cnc3ccccc32)c(Cl)c1	LAP4-GFP MLPCN 155
CN(Cc1ccccc1)C(=O)c1ccc(NC(=O)C2CCN(C(=O)OC(C)(C)C)CC2)cc1	none
O=[N+]([O-])c1cc(/C=N/O)ccc1Oc1ccccc1Cl	MEP2-GFP yeast 187
